The target in experiment [1] is Sphingosine kinase 1 (Homo sapiens) (UniProt Q9NYA1). Particulars: at 1 µM.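 Note: mean SPHK1 inhibition value reported from the GSK PKIS kinase panel screen.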
Experiment [2] has as its target T1, Sphingosine kinase 2 (Homo sapiens) (UniProt Q9NRA0).
T1 sequence (whole entry): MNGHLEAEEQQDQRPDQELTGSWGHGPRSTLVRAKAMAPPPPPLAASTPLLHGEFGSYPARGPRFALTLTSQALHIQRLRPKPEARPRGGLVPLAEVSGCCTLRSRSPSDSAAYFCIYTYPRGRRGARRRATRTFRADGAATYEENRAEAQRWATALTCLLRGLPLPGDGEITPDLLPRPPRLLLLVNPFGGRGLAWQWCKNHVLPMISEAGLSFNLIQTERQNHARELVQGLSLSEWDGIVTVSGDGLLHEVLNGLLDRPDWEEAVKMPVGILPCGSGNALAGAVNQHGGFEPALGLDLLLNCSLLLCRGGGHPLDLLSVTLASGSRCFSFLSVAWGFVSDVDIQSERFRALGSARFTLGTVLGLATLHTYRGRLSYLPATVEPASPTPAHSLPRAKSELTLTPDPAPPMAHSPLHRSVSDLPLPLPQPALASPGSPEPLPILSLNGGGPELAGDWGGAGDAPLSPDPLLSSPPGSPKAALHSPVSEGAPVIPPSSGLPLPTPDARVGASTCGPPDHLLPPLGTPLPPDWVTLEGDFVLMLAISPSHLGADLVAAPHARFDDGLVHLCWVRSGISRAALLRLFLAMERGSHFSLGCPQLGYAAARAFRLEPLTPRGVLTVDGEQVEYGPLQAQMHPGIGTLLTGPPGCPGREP
Particulars: at 0.1 µM.

Experiment [3] addresses T1, Sphingosine kinase 2 (Homo sapiens). The settings on record: at 1 µM.
The target of experiment [4] is Casein kinase II subunit alpha (Homo sapiens) (UniProt P68400). Particulars: at 0.1 µM.
Chain of Casein kinase II subunit alpha (Homo sapiens) (P68400 whole entry, looked up): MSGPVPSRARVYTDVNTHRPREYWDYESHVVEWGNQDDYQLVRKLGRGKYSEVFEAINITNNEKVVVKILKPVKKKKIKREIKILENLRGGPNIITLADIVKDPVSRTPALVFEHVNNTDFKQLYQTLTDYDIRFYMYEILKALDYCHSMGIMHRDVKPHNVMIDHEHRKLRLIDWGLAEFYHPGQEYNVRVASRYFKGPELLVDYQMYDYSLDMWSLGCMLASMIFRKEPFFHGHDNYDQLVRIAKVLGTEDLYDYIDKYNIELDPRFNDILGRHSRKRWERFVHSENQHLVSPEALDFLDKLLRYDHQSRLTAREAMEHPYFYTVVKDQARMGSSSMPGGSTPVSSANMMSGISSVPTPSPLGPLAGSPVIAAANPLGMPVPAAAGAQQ
For experiment [5] the target is unchanged. The settings on record: at 1 µM.
Experiment [6] addresses T2, Inhibitor of nuclear factor kappa-B kinase subunit alpha (Homo sapiens) (UniProt O15111).
T2 sequence (whole entry): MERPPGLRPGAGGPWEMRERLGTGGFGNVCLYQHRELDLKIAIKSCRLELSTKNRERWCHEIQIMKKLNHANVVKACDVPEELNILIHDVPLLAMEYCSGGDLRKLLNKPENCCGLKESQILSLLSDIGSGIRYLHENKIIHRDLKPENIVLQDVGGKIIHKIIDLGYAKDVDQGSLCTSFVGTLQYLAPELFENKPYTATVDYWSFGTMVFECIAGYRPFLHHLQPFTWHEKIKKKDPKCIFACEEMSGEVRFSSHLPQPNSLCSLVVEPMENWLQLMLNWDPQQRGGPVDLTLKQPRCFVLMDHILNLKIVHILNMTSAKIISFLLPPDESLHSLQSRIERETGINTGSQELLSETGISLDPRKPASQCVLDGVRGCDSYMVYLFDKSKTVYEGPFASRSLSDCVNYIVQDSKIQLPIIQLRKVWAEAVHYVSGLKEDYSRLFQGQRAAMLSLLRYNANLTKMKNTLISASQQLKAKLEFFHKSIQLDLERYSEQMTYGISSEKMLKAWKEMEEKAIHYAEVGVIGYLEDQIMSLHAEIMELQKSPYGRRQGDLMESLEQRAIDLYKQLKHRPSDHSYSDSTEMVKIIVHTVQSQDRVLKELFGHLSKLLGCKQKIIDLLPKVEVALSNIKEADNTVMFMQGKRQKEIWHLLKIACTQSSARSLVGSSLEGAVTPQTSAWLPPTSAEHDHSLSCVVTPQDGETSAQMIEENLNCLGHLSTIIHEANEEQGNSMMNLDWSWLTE
Particulars: at 0.1 µM.

The target of experiment [7] is T2, Inhibitor of nuclear factor kappa-B kinase subunit alpha (Homo sapiens). Particulars: at 1 µM.
For experiment [8], the target named is T3, Inhibitor of nuclear factor kappa-B kinase subunit beta (Homo sapiens) (UniProt O14920).
T3 sequence (whole entry): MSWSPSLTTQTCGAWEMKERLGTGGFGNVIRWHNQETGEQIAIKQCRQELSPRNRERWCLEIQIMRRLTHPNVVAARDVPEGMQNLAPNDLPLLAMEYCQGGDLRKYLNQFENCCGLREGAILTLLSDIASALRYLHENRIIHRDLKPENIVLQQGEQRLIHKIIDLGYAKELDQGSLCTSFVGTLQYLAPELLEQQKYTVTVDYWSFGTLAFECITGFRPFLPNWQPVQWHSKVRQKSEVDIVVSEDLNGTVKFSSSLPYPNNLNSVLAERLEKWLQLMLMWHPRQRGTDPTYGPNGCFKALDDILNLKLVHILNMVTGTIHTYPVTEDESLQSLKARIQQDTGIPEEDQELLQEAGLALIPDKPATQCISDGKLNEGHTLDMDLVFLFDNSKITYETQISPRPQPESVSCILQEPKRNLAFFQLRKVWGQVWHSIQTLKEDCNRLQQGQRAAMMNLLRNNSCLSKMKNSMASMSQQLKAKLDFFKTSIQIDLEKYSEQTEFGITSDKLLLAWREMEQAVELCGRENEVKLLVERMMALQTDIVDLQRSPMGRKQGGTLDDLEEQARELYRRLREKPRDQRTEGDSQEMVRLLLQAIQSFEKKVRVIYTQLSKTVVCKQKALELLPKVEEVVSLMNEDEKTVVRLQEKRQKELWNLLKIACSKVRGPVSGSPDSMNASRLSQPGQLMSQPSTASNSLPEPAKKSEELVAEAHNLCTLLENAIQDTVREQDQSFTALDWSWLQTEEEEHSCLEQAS
The settings on record: at 0.1 µM.

Experiment [9] addresses T3, Inhibitor of nuclear factor kappa-B kinase subunit beta (Homo sapiens). The settings on record: at 1 µM.
Experiment [10] addresses T4, Inhibitor of nuclear factor kappa-B kinase subunit epsilon (Homo sapiens) (UniProt Q14164).
T4 sequence (whole entry): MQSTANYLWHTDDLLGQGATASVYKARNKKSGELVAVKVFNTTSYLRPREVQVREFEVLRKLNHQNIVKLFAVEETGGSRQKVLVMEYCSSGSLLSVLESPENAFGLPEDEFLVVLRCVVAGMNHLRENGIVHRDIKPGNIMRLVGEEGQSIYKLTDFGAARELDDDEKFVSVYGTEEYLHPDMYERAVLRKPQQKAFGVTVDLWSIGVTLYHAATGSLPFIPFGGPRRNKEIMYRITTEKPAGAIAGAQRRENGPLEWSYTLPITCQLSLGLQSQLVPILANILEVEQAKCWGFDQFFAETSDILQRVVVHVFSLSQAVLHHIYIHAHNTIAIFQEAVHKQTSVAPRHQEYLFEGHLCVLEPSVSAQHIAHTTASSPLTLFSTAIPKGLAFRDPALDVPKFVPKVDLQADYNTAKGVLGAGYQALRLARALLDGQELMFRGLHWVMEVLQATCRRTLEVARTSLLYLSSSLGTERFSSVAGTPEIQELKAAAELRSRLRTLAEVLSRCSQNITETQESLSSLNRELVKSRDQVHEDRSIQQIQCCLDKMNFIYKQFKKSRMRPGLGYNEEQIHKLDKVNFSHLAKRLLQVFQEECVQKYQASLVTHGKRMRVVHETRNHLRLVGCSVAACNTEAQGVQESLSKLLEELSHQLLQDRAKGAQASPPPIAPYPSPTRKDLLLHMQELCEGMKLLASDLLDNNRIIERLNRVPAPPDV
The settings on record: at 0.1 µM.

Experiment [11] has as its target T4, Inhibitor of nuclear factor kappa-B kinase subunit epsilon (Homo sapiens). The settings on record: at 1 µM.
Experiment [12] concerns the target T5, Serine/threonine-protein kinase Nek1 (Homo sapiens) (UniProt Q96PY6).
T5 sequence (whole entry): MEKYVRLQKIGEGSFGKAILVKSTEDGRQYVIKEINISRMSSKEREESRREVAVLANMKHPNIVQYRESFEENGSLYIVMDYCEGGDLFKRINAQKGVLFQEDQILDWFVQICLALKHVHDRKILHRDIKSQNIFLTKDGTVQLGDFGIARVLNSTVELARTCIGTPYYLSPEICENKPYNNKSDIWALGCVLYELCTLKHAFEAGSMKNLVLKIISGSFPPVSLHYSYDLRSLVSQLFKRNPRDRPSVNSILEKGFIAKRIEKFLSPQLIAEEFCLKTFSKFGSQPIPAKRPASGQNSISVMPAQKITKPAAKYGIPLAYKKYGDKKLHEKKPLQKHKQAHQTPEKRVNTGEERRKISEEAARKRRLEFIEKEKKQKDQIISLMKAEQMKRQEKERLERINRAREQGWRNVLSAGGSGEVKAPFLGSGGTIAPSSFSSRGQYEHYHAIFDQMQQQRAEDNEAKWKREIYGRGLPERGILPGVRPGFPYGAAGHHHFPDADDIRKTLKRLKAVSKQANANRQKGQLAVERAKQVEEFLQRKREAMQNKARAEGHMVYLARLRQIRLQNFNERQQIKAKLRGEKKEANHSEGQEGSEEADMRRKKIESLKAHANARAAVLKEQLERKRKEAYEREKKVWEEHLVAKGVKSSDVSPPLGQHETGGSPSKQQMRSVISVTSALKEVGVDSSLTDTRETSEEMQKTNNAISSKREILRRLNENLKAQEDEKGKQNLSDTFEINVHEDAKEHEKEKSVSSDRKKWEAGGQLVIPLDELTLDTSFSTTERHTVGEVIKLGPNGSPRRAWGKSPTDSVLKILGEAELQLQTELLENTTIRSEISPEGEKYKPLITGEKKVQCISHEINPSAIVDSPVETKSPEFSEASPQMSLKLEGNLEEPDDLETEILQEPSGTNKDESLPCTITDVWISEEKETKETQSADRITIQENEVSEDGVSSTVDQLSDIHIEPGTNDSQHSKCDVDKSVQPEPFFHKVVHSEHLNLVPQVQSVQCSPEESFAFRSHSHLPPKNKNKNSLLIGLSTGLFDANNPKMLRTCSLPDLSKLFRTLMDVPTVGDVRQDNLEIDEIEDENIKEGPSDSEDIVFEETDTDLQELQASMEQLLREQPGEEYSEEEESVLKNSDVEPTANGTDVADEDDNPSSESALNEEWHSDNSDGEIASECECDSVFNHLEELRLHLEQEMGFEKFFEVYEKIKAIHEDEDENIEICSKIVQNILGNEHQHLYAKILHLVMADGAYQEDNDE
Particulars: at 0.1 µM.

Experiment [13] has as its target T5, Serine/threonine-protein kinase Nek1 (Homo sapiens). The settings on record: at 1 µM.
Experiment [14] has as its target T6, Serine/threonine-protein kinase Nek2 (Homo sapiens) (UniProt P51955).
T6 sequence (whole entry): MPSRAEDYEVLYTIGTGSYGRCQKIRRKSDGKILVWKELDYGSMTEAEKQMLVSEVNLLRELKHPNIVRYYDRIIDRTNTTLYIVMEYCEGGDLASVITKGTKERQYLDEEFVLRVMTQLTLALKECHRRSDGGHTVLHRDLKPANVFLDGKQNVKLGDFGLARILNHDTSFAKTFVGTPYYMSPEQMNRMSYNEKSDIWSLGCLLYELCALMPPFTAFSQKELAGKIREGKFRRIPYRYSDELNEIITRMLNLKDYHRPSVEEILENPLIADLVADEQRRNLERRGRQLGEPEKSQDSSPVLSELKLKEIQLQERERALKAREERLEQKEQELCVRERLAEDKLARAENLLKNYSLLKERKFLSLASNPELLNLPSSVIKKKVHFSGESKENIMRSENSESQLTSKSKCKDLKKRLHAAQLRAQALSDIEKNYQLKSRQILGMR
The settings on record: at 0.1 µM.

The target in experiment [15] is T6, Serine/threonine-protein kinase Nek2 (Homo sapiens). The settings on record: at 1 µM.
For experiment [16], the target named is Serine/threonine-protein kinase Nek6 (Homo sapiens) (UniProt Q9HC98). The settings on record: at 0.1 µM.
Chain of Serine/threonine-protein kinase Nek6 (Homo sapiens) (Q9HC98 whole entry): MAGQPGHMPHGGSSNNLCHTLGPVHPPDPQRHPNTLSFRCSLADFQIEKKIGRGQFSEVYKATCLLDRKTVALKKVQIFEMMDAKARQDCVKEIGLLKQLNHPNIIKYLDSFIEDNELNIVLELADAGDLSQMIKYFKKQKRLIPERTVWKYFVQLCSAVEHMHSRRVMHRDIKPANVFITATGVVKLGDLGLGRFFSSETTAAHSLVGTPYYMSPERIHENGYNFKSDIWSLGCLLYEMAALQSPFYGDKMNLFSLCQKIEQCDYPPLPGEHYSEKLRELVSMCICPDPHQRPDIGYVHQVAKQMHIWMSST
Experiment [17] has the same target. The settings on record: at 1 µM.
For experiment [18], the target named is Serine/threonine-protein kinase Nek7 (Homo sapiens) (UniProt Q8TDX7). The settings on record: at 0.1 µM.
Chain of Serine/threonine-protein kinase Nek7 (Homo sapiens) (Q8TDX7 whole entry, looked up): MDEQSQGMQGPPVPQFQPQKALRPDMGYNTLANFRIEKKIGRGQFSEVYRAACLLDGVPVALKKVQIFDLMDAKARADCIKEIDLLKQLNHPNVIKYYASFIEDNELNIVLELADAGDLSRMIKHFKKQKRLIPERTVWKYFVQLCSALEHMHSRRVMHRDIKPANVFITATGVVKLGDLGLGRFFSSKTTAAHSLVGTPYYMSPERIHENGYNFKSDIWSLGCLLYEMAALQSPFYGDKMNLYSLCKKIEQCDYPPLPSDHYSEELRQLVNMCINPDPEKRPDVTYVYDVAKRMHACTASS
For experiment [19] the target is unchanged. The settings on record: at 1 µM.
For experiment [20], the target named is T7, Serine/threonine-protein kinase Nek9 (Homo sapiens) (UniProt Q8TD19).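 Note: reported value is the mean percent inhibition of NEK9.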
T7 sequence (whole entry): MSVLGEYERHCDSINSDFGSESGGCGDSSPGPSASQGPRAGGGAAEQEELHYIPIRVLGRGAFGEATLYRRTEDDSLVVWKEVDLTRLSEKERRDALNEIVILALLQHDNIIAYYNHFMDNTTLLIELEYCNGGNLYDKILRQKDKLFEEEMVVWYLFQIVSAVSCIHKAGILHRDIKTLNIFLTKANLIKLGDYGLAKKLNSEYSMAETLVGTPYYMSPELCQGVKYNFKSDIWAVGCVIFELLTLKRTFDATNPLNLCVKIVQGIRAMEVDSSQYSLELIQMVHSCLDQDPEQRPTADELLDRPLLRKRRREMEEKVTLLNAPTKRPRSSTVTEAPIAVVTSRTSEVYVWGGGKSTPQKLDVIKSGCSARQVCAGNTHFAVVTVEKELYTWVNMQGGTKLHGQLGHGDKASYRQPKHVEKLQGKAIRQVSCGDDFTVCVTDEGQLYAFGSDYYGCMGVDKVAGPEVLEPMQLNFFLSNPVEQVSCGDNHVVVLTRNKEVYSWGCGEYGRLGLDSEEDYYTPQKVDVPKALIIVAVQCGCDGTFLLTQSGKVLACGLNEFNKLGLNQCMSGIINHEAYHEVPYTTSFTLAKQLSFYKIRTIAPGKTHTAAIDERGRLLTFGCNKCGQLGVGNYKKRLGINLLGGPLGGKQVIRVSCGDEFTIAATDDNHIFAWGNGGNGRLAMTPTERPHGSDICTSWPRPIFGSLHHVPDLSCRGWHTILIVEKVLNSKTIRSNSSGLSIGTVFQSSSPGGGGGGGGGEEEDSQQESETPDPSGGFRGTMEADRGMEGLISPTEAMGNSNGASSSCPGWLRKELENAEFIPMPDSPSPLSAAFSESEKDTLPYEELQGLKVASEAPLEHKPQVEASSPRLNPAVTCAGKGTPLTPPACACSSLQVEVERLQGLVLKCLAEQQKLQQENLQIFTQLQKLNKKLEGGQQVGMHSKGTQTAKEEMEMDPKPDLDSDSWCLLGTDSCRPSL
The settings on record: at 0.1 µM.

Among the data in ChEMBL document CHEMBL1961873, “Compounds: GSK PKIS; Assays: Nanosyn kinase panel” (2012) are inhibition values, retold here.

Chain of Sphingosine kinase 1 (Homo sapiens) (Q9NYA1 whole entry): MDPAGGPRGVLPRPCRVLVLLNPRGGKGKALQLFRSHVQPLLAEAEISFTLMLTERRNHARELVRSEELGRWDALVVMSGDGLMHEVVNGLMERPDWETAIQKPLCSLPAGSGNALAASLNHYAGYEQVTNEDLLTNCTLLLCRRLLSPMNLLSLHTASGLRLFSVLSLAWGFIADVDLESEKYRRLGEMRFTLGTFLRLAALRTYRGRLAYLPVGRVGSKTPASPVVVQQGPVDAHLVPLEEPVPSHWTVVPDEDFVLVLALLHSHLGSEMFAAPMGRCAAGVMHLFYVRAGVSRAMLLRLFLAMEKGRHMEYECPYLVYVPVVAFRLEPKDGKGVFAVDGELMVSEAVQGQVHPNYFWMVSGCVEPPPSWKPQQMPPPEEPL

With `CC1=C(C(=O)Nc2ccc3[nH]ncc3c2)C(c2ccc(F)cc2)N=C(c2ccc(C(F)(F)F)nc2)N1` (stereo not given), the inhibition was 2.01% in [1]; 0% in [2]; -2.07% in experiment [3]; 2.45% in [4]; 2.14% in [5]; 7.64% in experiment [6]. Also, the inhibition was -0.7% in experiment [7]; 2.1% in experiment [8]; -0.37% in experiment [9]; 2.04% in experiment [10]; 3.45% in [11]; 1.75% in experiment [12]. Further, the inhibition in experiment [13] was 1.45%; in experiment [14], 3.41%; in experiment [15], 2.65%; in [16] it was 1.87%; in experiment [17], -0.45%; in experiment [18], 3.08%. Moreover, the results for the inhibition in experiment [19] and in experiment [20] were 2.92% and 2.7%, respectively.
